# In PubChem BioAssay (NCATS):
# Results filed as inconclusive are left out. Where a call stands in place of a potency, no number is given. Activity calls are given as the source filed them. Unless noted, the call rests on the fitted dose curve. Numbered stars: 1 amine (or outer) side, 2 acyl side, 3 side chain; on linkers, the order of the positions; unused ones are H or OH. Bridge positions count the residues as written; N and C are the ends. Square brackets hold non-standard residues; d marks the D form. Peptide text beside a SMILES is read from it. I, II: the chains in the order shown. Actinocin(9to1) = Cc1c2oc3c(C)ccc(C(=O)[*:1])c3nc-2c(C(=O)[*:2])c(N)c1=O; NMeV = CN[CH](C(=O)O)C(C)C; Sar = CNCC(=O)O
# How the values were obtained:
# [1] = qHTS for Inhibitors of the Functional Ribonucleoprotein Complex (vRNP) of Lassa (LASV) Arenavirus: LASV Primary Screen - GLuc reporter signal (AID 1347082; calls by dose curve; tested in HEK293 reporter line; further: nearly all actives have a fitted effect of over 60% in size; further: potency means the concentration at half of the fitted maximal effect)
# [2] = qHTS for Inhibitors of the Functional Ribonucleoprotein Complex (vRNP) of Lassa (LASV) Arenavirus: Viability assay - alamar blue signal for LASV Primary Screen (AID 1347083; calls by dose curve; tested in HEK293 reporter line; further: nearly all actives have a fitted effect of over 80% in size; further: potency means the concentration at half of the fitted maximal effect)
# [3] = qHTS for Inhibitors of the Functional Ribonucleoprotein Complex (vRNP) of Lymphocytic Choriomeningitis Arenaviruses (LCMV): Viability assay - alamar blue signal for LCMV Primary Screen (AID 1347085; calls by dose curve; tested in HEK293 reporter line; further: nearly all actives have a fitted effect of over 80% in size; further: potency means the concentration at half of the fitted maximal effect)
# [4] = biological target: Nucleoprotein (Lymphocytic choriomeningitis virus (strain Armstrong)) (UniProt P09992); assay: qHTS for Inhibitors of the Functional Ribonucleoprotein Complex (vRNP) of Lymphocytic Choriomeningitis Arenaviruses (LCMV): LCMV Primary Screen - GLuc reporter signal (AID 1347086); further: nearly all actives have a fitted effect of over 70% in size; further: potency means the concentration at half of the fitted maximal effect
# [5] = Primary qHTS to identify inhibitors of SARS-CoV-2 cell entry (AID 1645846); conditions: activity change, negative = inhibition: at 57.1 µM (top of the series) unless noted; further: nearly all actives have a fitted effect of over 45% in size; further: potency means the concentration at half of the fitted maximal effect
# In short: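 HEK293-ACE2 (Expi293F, stable hACE2), 1500 cells/well, o/n 37C; cpd 23 nL pin, 1 h; MLV-PP w/ SARS-CoV-2-S (Wuhan-Hu-1, Δ19 C-term); 48 h 37C; Bright-Glo luminescence; normalized vs S-PP and bald PP.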
# [6] = Cytotoxicity counterscreen for inhibitors of SARS-CoV-2 cell entry (AID 1645845); further: nearly all actives have a fitted effect of over 50% in size
# In short: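 Counterscreen run in the same HEK293-ACE2 line as the pseudotyped-particle entry assay, without particles. Viability after 48 h at 37 C was read as ATP luminescence, scaled between cell-containing and cell-free wells.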
# [7] = VSVG counterscreen qHTS to identify inhibitors of SARS-CoV-2 cell entry (AID 1645847); further: potency means the concentration at half of the fitted maximal effect; nearly all actives have a fitted effect of over 65% in size
# In short: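 Expi293F/hACE2 cells, overnight plating; cpd 1 h, 37C/5% CO2; + VSV-G PP (MLV pseudotyping), 48 h; supernatant removed, Bright-Glo luciferase read. Norm: VSV-G PP and bald PP wells.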
# [8] = biological target: Alpha-galactosidase (Coffea arabica) (UniProt Q42656); assay: Counterscreen for Glucocerebrosidase Inhibitors: qHTS Assay for Coffee Bean alpha-Galactosidase at pH 4.5 (AID 957; active means well fitted curve in the direction sought with a large enough effect; an effect the other way counts as inactive or inconclusive)
# In short: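 Fluorogenic qHTS at pH 4.5 (citrate buffer with Tween-20): 2 nM enzyme, 80 uM 4-MU-alpha-galactoside substrate, compound titrated 0.7 nM to 77 uM, 20 min room temperature. Glycine/NaOH stop; 4-MU read Ex 365/Em 440; Hill-equation AC50 against no-enzyme and enzyme controls.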
# [9] = biological target: Alpha-galactosidase (Coffea arabica) (UniProt Q42656); assay: Counterscreen for Glucocerebrosidase Inhibitors: qHTS Assay for Coffee Bean alpha-Galactosidase at pH 5.9 (AID 998; active means well fitted curve in the direction sought with a large enough effect; an effect the other way counts as inactive or inconclusive)
# In short: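 Enzyme 2 nM + cpd (0.7 nM–77 uM titration) + 4-MU-alpha-Gal 80 uM, pH 5.9 citrate/Tween-20, RT 20 min, NaOH/glycine stop pH 10, fluor 365/440. Normalized to no-enzyme and full-activity controls; Hill-fit AC50.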
# [10] = Validation screen for inhibitors of Lassa infection (AID 463096)
# [11] = Inducers of the Endoplasmic Reticulum Stress Response (ERSR) in human glioma: Validation (AID 504836; active means well fitted curve in the direction sought with a large enough effect; an effect the other way counts as inactive or inconclusive)
# In short: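 Stably transfected U87-MG glioma cells carrying a GRP78-based luciferase sensor; 16 h compound incubation. Luminescence end-point read 10 min after Bright-Glo addition at room temperature.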
# [12] = qHTS profiling of the MIPE4 collection as inhibitors of Plasmodium falciparum (3D7) proliferation (AID 743344; call rule not given here); conditions: P. falciparum 3D7 in erythrocytes, SYBR Green DNA fluorescence, 72 h; at 28.5 µM (top of the series) unless noted
# In short: (§1)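 Parasite DNA was quantified by SYBR Green I fluorescence (ex 485, em 535 nm) after overnight lysis in saponin/Triton buffer at room temperature. Cultures at 0.3% parasitemia and 2.5% hematocrit were first exposed to compound for 72 h at 37 C; signals were normalised to artemisinin (0.29 uM) and vehicle wells.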
# [13] = qHTS profiling of the MIPE4 collection as inhibitors of Plasmodium falciparum (DD2) proliferation (AID 743345; call rule not given here); conditions: P. falciparum Dd2 in erythrocytes, SYBR Green DNA, 72 h; at 28.5 µM (top of the series) unless noted
# In short: as §1
# [14] = qHTS profiling of the MIPE4 collection as inhibitors of Plasmodium falciparum (DD2) proliferation (Rep 2) (AID 743346; call rule not given here); conditions: P. falciparum Dd2 in erythrocytes, SYBR Green DNA, 72 h; at 28.5 µM (top of the series) unless noted
# In short: as §1
# [15] = qHTS profiling of the MIPE4 collection as inhibitors of Plasmodium falciparum (HB3) proliferation (AID 743347; call rule not given here); conditions: P. falciparum HB3 in erythrocytes, SYBR Green DNA, 72 h; at 28.5 µM (top of the series) unless noted
# In short: as §1
# Nucleoprotein (Lymphocytic choriomeningitis virus (strain Armstrong)), sequence (P09992 whole entry, looked up): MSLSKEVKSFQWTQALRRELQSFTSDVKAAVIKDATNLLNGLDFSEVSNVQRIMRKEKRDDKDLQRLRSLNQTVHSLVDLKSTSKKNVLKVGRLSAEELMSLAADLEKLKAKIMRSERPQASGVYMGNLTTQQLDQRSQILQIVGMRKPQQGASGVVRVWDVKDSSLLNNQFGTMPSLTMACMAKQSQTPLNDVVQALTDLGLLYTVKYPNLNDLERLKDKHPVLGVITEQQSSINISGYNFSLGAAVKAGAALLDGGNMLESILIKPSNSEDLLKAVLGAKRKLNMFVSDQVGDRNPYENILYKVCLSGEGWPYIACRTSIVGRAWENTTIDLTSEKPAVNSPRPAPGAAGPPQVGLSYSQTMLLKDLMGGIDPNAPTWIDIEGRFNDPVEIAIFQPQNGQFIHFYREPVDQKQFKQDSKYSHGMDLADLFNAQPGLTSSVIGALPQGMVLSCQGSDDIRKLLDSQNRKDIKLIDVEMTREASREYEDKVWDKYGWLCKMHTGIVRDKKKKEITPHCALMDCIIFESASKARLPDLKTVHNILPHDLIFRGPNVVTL
# Alpha-galactosidase (Coffea arabica), sequence (Q42656 whole entry, looked up): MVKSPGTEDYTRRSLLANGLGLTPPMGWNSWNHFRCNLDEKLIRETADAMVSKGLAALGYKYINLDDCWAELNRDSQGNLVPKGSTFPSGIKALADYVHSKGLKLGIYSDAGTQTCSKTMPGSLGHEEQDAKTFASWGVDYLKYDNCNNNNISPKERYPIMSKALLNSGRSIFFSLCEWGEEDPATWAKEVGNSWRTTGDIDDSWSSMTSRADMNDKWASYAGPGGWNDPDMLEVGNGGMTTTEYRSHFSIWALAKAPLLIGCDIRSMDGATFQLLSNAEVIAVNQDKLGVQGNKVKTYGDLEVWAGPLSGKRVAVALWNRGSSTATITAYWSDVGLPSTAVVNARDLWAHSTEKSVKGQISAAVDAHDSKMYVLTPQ
smiles,measurement,setting,value
Cc1cc(CN2CCN(c3c(Br)cnc4nc(-c5ccc(N6CCN(C)CC6)cc5)[nH]c34)CC2)no1,Potency,[1],inactive
same,Potency,[2],inactive
same,Potency,[3],inactive
same,Potency,[4],inactive
same,Potency,[5],3.16 µM (active)
NC(=O)Nc1sc(-c2ccc(F)cc2)cc1C(N)=O,Potency,[1],0.432 µM (active)
same,Potency,[2],0.273 µM (active)
same,Potency,[3],0.137 µM (active)
same,Potency,[4],0.273 µM (active)
same,"activity change, negative = inhibition",[5],-30.6%
c1ccc(CNc2nc(NCc3ccccc3)c3ccccc3n2)cc1,Potency,[1],19.3 µM (active)
same,Potency,[2],24.3 µM (active)
same,Potency,[3],24.3 µM (active)
same,Potency,[4],3.85 µM (active)
same,Potency,[5],22.4 µM (active)
CC1(C)CC(=O)c2c(C(F)(F)F)nn(-c3ccc(C(N)=O)c(NC4CCC(O)CC4)c3)c2C1 (configuration not stated),Potency,[1],1.09 µM (active)
same,Potency,[2],0.611 µM (active)
same,Potency,[3],0.769 µM (active)
same,Potency,[4],0.273 µM (active)
same,"activity change, negative = inhibition",[5],-89.6%
CNC(=O)c1ccc(C)c(-n2c(C)cc(OCc3ccc(F)cc3F)c(Br)c2=O)c1,Potency,[1],inactive
same,Potency,[2],inactive
same,Potency,[3],inactive
same,Potency,[4],inactive
same,Potency,[5],22.4 µM (active)
Cc1cnc(CNC(=O)c2c(=O)c3ccc(N4CCCN(C)CC4)nc3n3c2sc2ccccc23)cn1,Potency,[1],inactive
same,Potency,[2],15 µM (active)
same,Potency,[3],8.41 µM (active)
same,Potency,[4],inactive
same,"activity change, negative = cytotoxicity",[6],-25.6% [at 11.3 µM] (inactive)
same,Potency,[7],3.12 µM (active)
CO[C@@H]1C(N(C)C(=O)c2ccccc2)C[C@H]2O[C@]1(C)n1c3ccccc3c3c4c(c5c6ccccc6n2c5c31)C(=O)NC4=O (some centres not stated),Potency,[1],inactive
same,Potency,[2],12.2 µM (active)
same,Potency,[3],inactive
same,Potency,[4],inactive
same,"activity change, negative = inhibition",[5],-47%
same,Potency,[7],27.1 µM (active)
C[C@H](O)[C@@H]1C(=O)N2C(C(=O)O)=C(S[C@@H]3CN[C@H](CNS(N)(=O)=O)C3)[C@@H](C)[C@@H]12,Potency,[1],inactive
same,Potency,[2],inactive
same,Potency,[3],inactive
same,Potency,[4],inactive
same,Potency,[5],inactive
NCCCCNCCCN,outcome,[8],inactive
same,outcome,[9],inactive
same,Potency,[10],inactive
same,outcome,[11],inactive
same,Potency,[1],inactive
same,Potency,[2],inactive
same,Potency,[3],inactive
same,Potency,[4],inactive
same,Potency,[6],inactive
CSc1cccc(Nc2ncc3cc(-c4c(Cl)cccc4Cl)c(=O)n(C)c3n2)c1,Potency,[1],inactive
same,Potency,[2],inactive
same,Potency,[3],inactive
same,Potency,[4],inactive
same,"activity change, negative = inhibition",[5],-95.8%
C[C@@H](c1ncncc1F)[C@](O)(Cn1cncn1)c1ccc(F)cc1F,"parasite growth, % of DMSO control",[12],65.8%
same,"parasite growth remaining, % of DMSO control (lower = more inhibition)",[13],104%
same,"parasite growth, % of control (lower = inhibition)",[14],115%
same,"growth, % of control",[15],94.6%
same,Potency,[1],inactive
same,Potency,[2],inactive
same,Potency,[3],inactive
same,Potency,[4],inactive
same,Potency,[6],inactive
Oc1cc(O)cc(/C=C/c2ccc(O)c(O)c2)c1,Potency,[10],inactive
same,outcome,[11],inactive
same,Potency,[1],inactive
same,Potency,[2],inactive
same,Potency,[3],inactive
same,Potency,[4],inactive
same,"activity change, negative = inhibition",[5],-97.4%
CNc1nc(Nc2ccc(C(=O)N3CCOCC3)cc2OC)ncc1Cl,Potency,[1],inactive
same,Potency,[2],24.3 µM (active)
same,Potency,[3],inactive
same,Potency,[4],inactive
same,Potency,[5],inactive
"Cc1c2oc3c(C)ccc(C(=O)NC4C(=O)NC(C(C)C)C(=O)N5CCCC5C(=O)N(C)CC(=O)N(C)C(C(C)C)C(=O)OC4C)c3nc-2c(C(=O)NC2C(=O)NC(C(C)C)C(=O)N3CCCC3C(=O)N(C)CC(=O)N(C)C(C(C)C)C(=O)OC2C)c(N)c1=O (configuration not stated) (I: TVP[Sar][NMeV] / II: TVP[Sar][NMeV]; ester I:1-I:C, II:1-II:C; linker I:N-II:N via Actinocin(9to1); configuration not given here)",Potency,[1],inactive
same,Potency,[2],inactive
same,Potency,[3],inactive
same,Potency,[4],inactive
same,"activity change, negative = inhibition",[5],-91.5% [at 27.1 µM]
C=CC(=O)N1CCc2ccc(-n3c(=O)ccc4cnc5ccc(-c6cnn(C)c6)cc5c43)cc21,Potency,[1],inactive
same,Potency,[2],inactive
same,Potency,[3],inactive
same,Potency,[4],inactive
same,Potency,[5],3.55 µM (active)
